# In PubChem BioAssay (NCI):
# The panel holds about 83,000 compounds, 20% with a hit somewhere; the sample as a whole holds those more often.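 Method: cells in 96-well plates; compound added at one concentration; 48 h incubation; percent growth measured; values under 10 scored active.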 Values without a mark were called inactive. Calls of active or inactive are those of the source.
# Tests used:
# Experiment in all cases: NCI-60 one-dose screen, 48 h (100 = growth as untreated, 0 = no growth, -100 = all killed)
# Settings in all cases: 10 µM unless noted
# SR leukemia = test system: SR leukemia
# RPMI-8226 leukemia = test system: RPMI-8226 leukemia
# OVCAR-8 ovarian = test system: OVCAR-8 ovarian
# OVCAR-5 ovarian = test system: OVCAR-5 ovarian
# OVCAR-4 ovarian = test system: OVCAR-4 ovarian
# SK-OV-3 ovarian = test system: SK-OV-3 ovarian
# IGROV1 ovarian = test system: IGROV1 ovarian
# OVCAR-3 ovarian = test system: OVCAR-3 ovarian
# HS 578T breast = test system: HS 578T breast
# NCI/ADR-RES ovarian = test system: NCI/ADR-RES ovarian
# T-47D breast = test system: T-47D breast
# BT-549 breast = test system: BT-549 breast
# MDA-MB-435 melanoma = test system: MDA-MB-435 melanoma
# SW-620 colon = test system: SW-620 colon
# MCF7 breast = test system: MCF7 breast
# HCT-116 colon = test system: HCT-116 colon
# HCC-2998 colon = test system: HCC-2998 colon
# KM12 colon = test system: KM12 colon
SMILES,growth (SR leukemia),growth (RPMI-8226 leukemia),growth (OVCAR-8 ovarian),growth (OVCAR-5 ovarian),growth (OVCAR-4 ovarian),growth (SK-OV-3 ovarian) [%],growth (IGROV1 ovarian),growth (OVCAR-3 ovarian),growth (HS 578T breast) [%],growth (NCI/ADR-RES ovarian) [%],growth (T-47D breast),growth (BT-549 breast),growth (MDA-MB-435 melanoma),growth (SW-620 colon),growth (MCF7 breast),growth (HCT-116 colon),growth (HCC-2998 colon),growth (KM12 colon)
N#CC(C#N)N=Nc1ccc(Br)cc1,-15.2% (active),11.5%,28%,68.3%,17.7%,60.3,49.1%,17.7%,87.1,60.9,8.56% (active),49.2%,71.7%,18.4%,19.4%,13.4%,46%,80.8%
O=C1/C(=C/c2cn(-c3ccccc3)nc2-c2ccccc2)SC(=S)N1C1CCCCC1,106%,114%,103%,108%,97.6%,108,103%,117%,103,102,97%,114%,98.8%,96%,86.2%,90.1%,108%,102%
Nc1cnc(C(=O)NNc2nc3cc(F)ccc3n3cccc23)cn1,25.5%,52.6%,27.6%,56.6%,31.3%,37.9,26%,20.9%,80.4,16.2,35.5%,52.9%,38.9%,36%,16.6%,36%,48.4%,24.7%
COc1cc2ncnc(Nc3ccc(F)c(Cl)c3)c2cc1OCC(=O)N1CCN(c2ccccc2)CC1,84.4%,83.6%,93.5%,75%,85.7%,96,48.9%,87.8%,93.9,80.5,77.4%,106%,95.6%,101%,90%,67.7%,97.8%,102%
COc1ccc(C2=C(Br)C(=O)c3nc(C)ccc3C2=O)cc1,17.3%,72.5%,88.8%,109%,87.9%,85.1,87.5%,40%,90.8,97.4,72.8%,93.4%,103%,27.2%,74.7%,74.1%,104%,91.9%
O=C(C[C@]1(O)C(=O)Nc2ccccc21)c1cccc(C(F)(F)F)c1,96.7%,88.7%,95.1%,81.4%,91.3%,75.8,67.6%,77.9%,90.3,94.7,87.9%,97.6%,103%,91.9%,81.2%,95.5%,107%,87.6%
O=S(=O)(NCCCNc1nccc(-c2c(-c3ccc(F)c(O)c3)nc3sccn23)n1)c1ccccc1,33.9%,40.3%,54.2%,113%,75.6%,78,65%,66%,72.8,100,64.8%,91.1%,29.3%,56.2%,58.5%,30.6%,78.2%,64.6%
COc1c(C(=O)Nc2ccc(C)c(Br)c2)ccc2ccccc12,54.3%,95.7%,99.3%,92.2%,82.9%,97.9,94.3%,107%,85.5,84.6,88.9%,101%,31.7%,81.1%,96%,96.5%,99.9%,81.2%
NC(N)=NCCCCCNc1noc(Cc2c[nH]c3cc(Br)ccc23)n1,98.3%,39.6%,64.6%,85.4%,67.5%,83.7,56.3%,33.4%,56.9,101,59.2%,66.5%,87.7%,92.2%,77.2%,77.2%,76.1%,45.1%
C=C1CC[C@@H]2[C@](C)(COC(C)=O)[C@H](OC(C)=O)CC[C@@]2(C)[C@@H]1CC(Nc1ccc(S(=O)(=O)Nc2ncccn2)cc1)C1=CCOC1=O (stereo partly specified),-4.43% (active),-12.7% (active),3.81% (active),-1.98% (active),42.7%,84.7,7.21% (active),-80.6% (active),51.2,16.1,42.3%,-32% (active),-14.8% (active),-70% (active),-19.6% (active),-55% (active),32%,-13.2% (active)
CCOc1nc(-c2ccccc2)cc2c(O)c(C(=O)N/N=C/c3ccccc3)[nH]c(=O)c12,95.2%,97.6%,106%,111%,119%,109,36%,103%,104,104,110%,167%,123%,100%,101%,111%,8.59% (active),109%
COc1cc2oc(-c3cccc(NC(=O)c4ccccc4)c3)cc(=O)c2c(OC)c1OC,31.6%,26.6%,61%,100%,81.7%,104,78.4%,84.2%,97.2,74.5,50.2%,74.1%,80.7%,91.5%,77.3%,67.7%,87.8%,64.4%
Nc1nc(N)c(-c2ccc(Cl)c(Cl)c2)c(CBr)n1,62.1%,80.2%,75.6%,55.3%,107%,99,47.5%,106%,91.9,58.2,91.6%,59.7%,49.8%,42%,76.7%,42%,71.7%,88.7%
CCCCCCC12CCC(=O)N1CCc1cncn12 (stereo unspecified),116%,94.6%,101%,98.7%,119%,99.2,105%,118%,112,104,91.9%,114%,105%,102%,94.8%,106%,108%,113%
Cc1c[n+](Cc2ccc3ccccc3c2)cn1Cc1ccc2ccccc2c1,-47.2% (active),-42.4% (active),2.04% (active),27.1%,-7.39% (active),35.3,-16.3% (active),-2.44% (active),46.8,101,-8.03% (active),-2.98% (active),-20.9% (active),36.8%,18.5%,23.2%,14.8%,-44.7% (active)
O=C1C(Cl)=C(NCCCCCCNC2=C(Cl)C(=O)c3ccccc3C2=O)C(=O)c2ccccc21,88%,85.2%,77.6%,110%,22.5%,98,38.2%,47.3%,89.3,93.5,90.7%,91.2%,79.4%,73.3%,81.6%,88%,103%,98.1%
COc1cc(OC)c(NC(=O)c2cc3ccccc3cc2O)cc1Cl,82.6%,7.51% (active),41.5%,89%,41.4%,71.6,1.6% (active),2.27% (active),31.1,14.1,78.7%,-25.9% (active),22.7%,21.9%,76.1%,18.1%,61.9%,18.5%
